Experimental data: PubChem BioAssay AID618 (Sanford-Burnham Center for Chemical Genomics, 2007)
Hit rate of the full screen: of about 87,000 compounds, about 540 (0.62%) were called active. No rule for the calls is given here. Many of the other results were omitted from the sample, so actives are more common in it than they were. Entries with a potency or affinity are not part of this list.

Assay: inhibitors of MT1-MMP promoter transcription, cell-based, luciferase reporter, luminescence (AID 618);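 also: actives suppress MT1-MMP promoter-driven transcription so potencies describe inhibitors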
Settings: MT1-MMP promoter luciferase reporter cells

| Compound | outcome |
| --- | --- |
| O=C1CC(N2CCC(n3c(=O)[nH]c4ccccc43)CC2)C(=O)N1c1ccc(F)cc1 (stereo not given) | inactive |
| CC12CN3CC(C)(CN(C1)P3(=O)Oc1ccccc1)C2=O (stereo not given) | inactive |
| CC(C)CCC1(CCc2ccncc2)C(=O)NC(=O)NC1=O | inactive |
| CN1CCN(C(=O)COc2ccc(S(=O)(=O)N(C)Cc3ccccc3)cc2)CC1 | inactive |
| CC(C)c1cccc(C(C)C)c1OCCn1ccnc1 | inactive |
| C[C@H]1CCC[C@@H](O)CCC/C=C/c2cc(O)cc(O)c2C(=O)O1 | inactive |
| O=C1CN=C(c2ccccc2)c2oc3ccc(Br)cc3c2N1 | inactive |
| CN1CCN(C(=O)COc2ccc(-c3nc4ccccc4s3)cc2)CC1 | active |
| COC(=O)[C@@H]1[C@@H](C(=O)OC)C2(c3ccccc3-c3ccccc32)N(c2ccc(Cl)cc2)N1C#N | inactive |
| Nc1ccccc1C(=O)OC1CSC1 | inactive |
| Nc1ccccc1C(=O)OCCOc1ccccc1 | active |
| CCOC(=O)C1=C(N)Oc2ccccc2C12C(=O)N(CC(=O)OC)C(CC(=O)OC)=C2C(=O)OC (stereo not given) | inactive |
| CN(C)CCN=Cc1c(O)n(-c2cccc3ccccc23)c(=O)[nH]c1=O | inactive |
| Cc1ccc(N(C)C(=O)Oc2cccc3cccnc23)cc1 | inactive |
| Cc1nc2c(=O)n(C)c(=O)nc-2n(C)n1 | active |
| CCOC(=O)CC1=C(C(=O)OCC)C2(C(=O)N1CC(=O)OC)C(C#N)=C(N)Oc1ccccc12 (stereo not given) | inactive |
| CN(C)CCCN=Cc1c(O)n(CCc2ccc(F)cc2)c(=O)[nH]c1=O | inactive |
| CCC/C=C(\CCC)C(NP(=O)(c1ccccc1)c1ccccc1)c1ccccc1 (stereo not given) | inactive |
| CCCN1[C@@H]2C[C@@H](O)CC[C@@H]2C[C@H]1C(=O)OC | inactive |
| CCOc1cc(-c2nc3c(C)cccn3c2NCC2CCCO2)ccc1O (stereo not given) | inactive |

| Compound | outcome |
| --- | --- |
| CCn1c(=O)cc(OCC(=O)N2CCN(Cc3ccc4c(c3)OCO4)CC2)c2ccccc21 | inactive |
| O=c1[nH]c2ccccc2n1CCCN1CCC(n2c(=O)[nH]c3cc(Cl)ccc32)CC1 | inactive |
| CCC(C)OC(=O)c1c(N)n(Cc2cccs2)c2nc3ccccc3nc12 (stereo not given) | inactive |
| O=c1[nH]c2ccccc2n1C1CCN(CCCC(c2ccc(F)cc2)c2ccc(F)cc2)CC1 | active |
| CCCCn1c(O)c(C=NC2CC3CCC2(C)C3(C)C)c(=O)[nH]c1=O (stereo not given) | inactive |
| CCN1CCN(C(=O)COc2cc(=O)n(CC)c3ccccc23)CC1 | inactive |
| COC(=O)C1CN(C#N)N(c2ccc(Cl)cc2)C12c1ccccc1-c1ccccc12 (stereo not given) | active |
| Cc1ccc(C2(O)CC(C)N(C)CC2C)cc1 (stereo not given) | inactive |
| CCCCCCOC(=O)c1ccccc1N | inactive |
| CCCCOP(=O)(CN1CCOCC1)OCCCC | inactive |
| COC(=O)C[C@]1(C(=O)OC)CN(C#N)N(c2ccc(Cl)cc2)C12c1ccccc1-c1ccccc12 | active |
| Cn1c(O)c(C=NCc2cccs2)c(=O)n(C)c1=O | inactive |
| Cc1ccc(-n2nc(C)cc2NC(=O)COc2cc(C)cc3oc(=O)c4c(c23)CCC4)cc1 | inactive |
| CCCCn1c(O)c(C(C)=Nc2c(C)n(C)n(-c3ccccc3)c2=O)c(=O)[nH]c1=O | inactive |
| COc1ccc(Nc2ncc(C(=O)N3CCC4(CC3)OCCO4)c3ccccc23)cc1 | inactive |
| COc1cccc(OC)c1C1=NCC(=O)Nc2c1oc1ccc(Br)cc21 | active |
| C[C@H]1CCCC(=O)CCC/C=C/c2cc(O)cc(O)c2C(=O)O1 | inactive |
| C[C@H]1CCC/C=C/C2C[C@H](O)CC2[C@H](O)/C=C/C(=O)O1 (stereo not given in full) | active |
| c1ccc2c(CNC3CCCCCC3)c[nH]c2c1 | inactive |
| COc1cccc(OCC(=O)N2CCN(C)CC2)c1 | inactive |
